This is an account of results in ChEMBL document CHEMBL3433997, “St. Jude Leishmania screening dataset” (2016).

Usually inhibition stands for the relative decrease from the control value, in per cent.

Common to all, as to type: functional
In assay [1] the target is Solute carrier family 2, facilitated glucose transporter member 1 (Homo sapiens) (UniProt P11166). The assay is described as follows: ST_JUDE_LEISH: Cytotoxicity at 2uM final concentration against transgenic Leishmania Mexicana promastigotes LmGLUT1 that are glucose transport deficient and complemented with the human glucose transporter GLUT1. Activity is measured by DNA content using SYBR green in vitro.

The target of assay [2] is Hexose transporter 1 (Plasmodium falciparum) (UniProt O97467). The assay is described as follows: ST_JUDE_LEISH: Cytotoxicity at 2uM final concentration against transgenic Leishmania Mexicana promastigotes LmPfHT that are glucose transport deficient and complemented with the Plasmodium falciparum hexose transporter. Activity is measured by DNA content using SYBR green in vitro.

The target in assay [3] is Glucose transporter (Leishmania mexicana) (UniProt O61059). The experiment in a line: ST_JUDE_LEISH: Cytotoxicity at 2uM final concentration against transgenic Leishmania Mexicana promastigotes LmGT2 that are glucose transport deficient and complemented with the L. Mexicana glucose transporter 2. Activity is measured by DNA content using SYBR green in vitro.

Chain of Solute carrier family 2, facilitated glucose transporter member 1 (Homo sapiens) (P11166 whole entry): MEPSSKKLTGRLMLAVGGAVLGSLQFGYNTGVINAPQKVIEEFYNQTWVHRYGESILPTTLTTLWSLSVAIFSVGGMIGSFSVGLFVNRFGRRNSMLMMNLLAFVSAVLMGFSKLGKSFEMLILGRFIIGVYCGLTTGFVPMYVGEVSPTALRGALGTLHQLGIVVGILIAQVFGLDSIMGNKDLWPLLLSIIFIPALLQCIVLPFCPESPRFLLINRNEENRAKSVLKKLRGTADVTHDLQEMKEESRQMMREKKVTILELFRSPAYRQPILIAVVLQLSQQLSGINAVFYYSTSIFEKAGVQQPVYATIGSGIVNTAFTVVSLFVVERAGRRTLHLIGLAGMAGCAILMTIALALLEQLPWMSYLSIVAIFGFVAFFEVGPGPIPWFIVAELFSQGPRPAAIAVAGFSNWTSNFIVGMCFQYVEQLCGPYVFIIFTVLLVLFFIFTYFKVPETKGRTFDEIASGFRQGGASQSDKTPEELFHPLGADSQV

Turning to `CN1CCC(NC(=O)c2cccc(Nc3cc(Nc4cccc(Br)c4)ncn3)c2)CC1`, the values for the inhibition in assay [1], in assay [2] and in assay [3] were 4.2%, 3.45% and 2.65%, respectively.
On to `c1ccc(CN2CCC(NCc3ccc(-c4cncc5ccccc45)cc3)CC2)cc1`, for which the inhibition in assay [1] is 0.33%; in assay [2], -2.18%; in assay [3], 3.84%.
For `Cc1cc(NC(=O)NCCN2CCC(NC(=O)c3ccc(C(F)(F)F)cc3)CC2)c2ccccc2n1`, the inhibition in assay [1] was 0.67%; in assay [2] it was 0.01%; in assay [3], -0.57%.
Turning to `COc1cccc(C(=O)Nc2ccc(Nc3nc(C)cc(N(C)C)n3)cc2)c1`, the values for the inhibition in assay [1], in assay [2] and in assay [3] were 12.8%, 9.13% and 7.09%, respectively.
Consider `CC(=O)Nc1ccc(C(=O)NC2CCN(c3ccnc4cc(Cl)ccc34)C2)cc1` (stereo not drawn), for which the inhibition is 0.36% in assay [1], 0.28% in assay [2] and 1.4% in assay [3].
`O=C(Nc1cccc(N2CCC(NCc3cccnc3)CC2)c1)c1cccc(C(F)(F)F)c1`: the inhibition in assay [1] is 1.16%; in assay [2] it was 1%; in assay [3], -0.6%.
Turning to `Cc1cccc2nc(-c3ccc(-c4ccc(NC(=O)Nc5ccsc5)cc4)s3)[nH]c12`, the inhibition in assay [1] stood at 5.12%; in assay [2], 5.23%; in assay [3], 4.39%.
As for `N#CN1CC[C@H](CS(=O)(=O)c2cccc(Br)c2)C1`, the figures for the inhibition in assay [1], in assay [2] and in assay [3] were 6.21%, 4.67% and 2.05%, respectively.
On the same counts, the results for `Cc1[nH]c(C)c(-c2ccc(OCCn3cnc(Cl)c3Cl)cc2)c(=O)c1Br` are -1.35%, -0.56% and -0.52%.
As for `CC1CCC(NC(=O)c2nn(-c3ccc(Cl)cc3)c(=O)c3ccccc23)CC1` (stereo not drawn), the inhibition in assay [1] is 1.52%; in assay [2], 1.39%; in assay [3], -0.26%.
Regarding `Cc1cc(Cl)c(S(=O)(=O)NC2CCCC2)cc1OCC(=O)NC1CCCCC1`, the values for the inhibition in assay [1], in assay [2] and in assay [3] were 3.49%, 2.41% and 3.8%, respectively.
`Cc1cc(S(=O)(=O)N2CCCCC(c3ccc(C(F)(F)F)cc3)=N2)c(Cl)cc1Cl`: the inhibition in assay [1] was 3.58%; in assay [2], 4.02%; in assay [3] it was -1.4%.
Consider `Cc1cccc(Nc2nc(NCCCCN)nc3cc[nH]c(=O)c23)c1`, for which the values for the inhibition in assay [1], in assay [2] and in assay [3] were 6.92%, 6.97% and 4.49%, respectively.
As for `Cc1cc(-c2ccc3c(c2)CCN(CCC2CCC(NC(=O)/C=C/c4cccc(Cl)c4)CC2)CC3)on1` (stereo not drawn), the inhibition in assay [1] stood at 4.19%; in assay [2], 3.51%; in assay [3], 3.57%.
Turning to `COc1ccc2nccc([C@@H](O)CN3CCC(NS(=O)(=O)c4cc5c(cc4Cl)SCC(=O)N5)CC3)c2c1`, the inhibition in assay [1] is 1.57%; in assay [2], 1.6%; in assay [3], -0.41%.
On the same counts, the results for `COc1cc2c(c(Cl)c1OC)CCN(Cc1ccccc1)CC2c1ccc(NC(=O)C(F)(F)F)cc1` (stereo not drawn) are 3.91%, 2.68% and 2.44%.
With `CCCOc1cc(OCCC)cc(-c2ccc(C(=O)Nc3ccc4ccc(C)nc4c3)c(=O)[nH]2)c1`, the inhibition was 1.35% in assay [1], 0.78% in assay [2] and 3.33% in assay [3].
Consider `COc1ccccc1N1CCN(c2cccc3c2nc(-c2cncc(C#N)c2)n3CCNCc2ccccc2)CC1`, for which the inhibition amounted to 9.96% in assay [1], 7.58% in assay [2] and 6.47% in assay [3].
On the same counts, the results for `Cc1ccc(NC(=O)c2ccc(NCCCN3CC(C)CC(C)C3)c([N+](=O)[O-])c2)cc1F` (stereo not drawn) are 8.68%, 5.06% and 5.89%.
For the compound `COc1c(Br)cc(Br)cc1-c1ccc(CN2C3CCCC2CCC3)[nH]1`, the inhibition in assay [1] worked out at 4.44%; in assay [2] it was 7.84%; in assay [3] it was 2.48%.
Consider `O=C(Nc1ccc2c(c1)CCN2C1CCN(Cc2ccc(C(F)(F)F)cc2F)C1)c1ccco1` (stereo not drawn), for which the inhibition is 1.38% in assay [1], 0.47% in assay [2] and 1.6% in assay [3].
In the case of `CCCCCC(C)N/C(=N/c1ccccc1Br)Nc1ccc(C#N)cc1O` (stereo not drawn), the inhibition in assay [1] came to 2.35%; in assay [2], 1.33%; in assay [3], 0.92%.
In the case of `Clc1ccc(-c2cc(-c3csc(Nc4ccncc4)n3)on2)cc1`, the inhibition in assay [1] was found to be 1.41%; in assay [2], 5.17%; in assay [3] it was 1.32%.
With `CC(C)(C)c1ccc(CNC(=O)c2cc(CNC3CCNC3)ccc2O)cc1` (stereo not drawn), the results for the inhibition in assay [1], in assay [2] and in assay [3] were 1.88%, 0.79% and 0.53%, respectively.
As to `CCN1CCN(c2cc(C)c3cc(NC(=O)C=Cc4cccc(OC)c4OC)ccc3n2)CC1`, the inhibition in assay [1] was 5.91%; in assay [2], 11.3%; in assay [3], 1.27%.
As to `O=C(NC1CCN(c2ccnc3cc(Cl)ccc23)C1)c1ccccc1F` (stereo not drawn), the inhibition was 1.93% in assay [1], 2.22% in assay [2] and 2.72% in assay [3].
For `CCOC(=O)Nc1cc(-c2csc(N=C(N)N)n2)cc([N+](=O)[O-])c1`, the figures for the inhibition in assay [1], in assay [2] and in assay [3] were 0.23%, 0.58% and 1.09%, respectively.
On the same counts, the results for `O=C(C=Cc1ccc(Cl)c(Cl)c1)NCCCCCN1CCCC(CCCNS(=O)(=O)c2ccc(Br)cc2)C1` (stereo not drawn) are 5.1%, 3.96% and 2.95%.
Turning to `COc1ccc(Nc2ncc3c(-c4cccc(NC(=O)Cc5cccc(O)c5)c4)c[nH]c3n2)cc1OC`, the inhibition was -1.87% in assay [1], 1.51% in assay [2] and 3.39% in assay [3].
On to `CC(=O)c1ccc(NC(=O)NNC(=O)c2ccc(CCN3CCC(c4nc(COCC(F)(F)F)c(-c5ccc(F)cc5)o4)CC3)cc2)cc1`, for which the figures for the inhibition in assay [1], in assay [2] and in assay [3] were 0.31%, 0.69% and -1.37%, respectively.
As to `c1ccc2[nH]c(Nc3ccc(Nc4nc5ccccc5[nH]4)cc3)nc2c1`, the inhibition was determined as 0.45% in assay [1], 0.37% in assay [2] and 0.51% in assay [3].
Consider `Oc1ccccc1CNCC12CC3CC(CC(C3)C1)C2`, for which the inhibition in assay [1] was 3.18%; in assay [2], 2.08%; in assay [3], 2.13%.
Consider `COc1ccc2nccc([C@@H](O)CN3CCC(NC(=O)Cc4cc5ccccc5s4)CC3)c2c1`, for which the inhibition in assay [1] was determined as 8.41%; in assay [2], 6.59%; in assay [3], 1.96%.
With `CCC(=O)N1CCc2cc(Br)cc(S(=O)(=O)N3CC(C)CC(C)C3)c21` (stereo not drawn), the inhibition in assay [1] was 5.05%; in assay [2], 3.54%; in assay [3] it was 3.73%.
On to `CSc1nc2nc(C)c(Cc3cccc(F)c3)c(C)n2n1`, for which the inhibition was -1.07% in assay [1], -0.45% in assay [2] and 0.34% in assay [3].
For the compound `COc1ccc(Cc2c(Cl)nc3nc(N)nc(N)c3c2C)c(OC)c1OC`, the inhibition worked out at 5.35% in assay [1], 12.4% in assay [2] and 5.26% in assay [3].
